Assay [1] addresses Rap guanine nucleotide exchange factor 3 (Homo sapiens) (UniProt O95398). Briefly: Confirmatory qHTS for agonist of cAMP-regulated guanine nucleotide exchange factor 3 (EPAC1) (AID 1645881).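 Further: EPAC1 catalysed release of BODIPY-GDP from Rap1B seen as fluorescence loss; 100% = effect of cAMP agonist control; nearly all actives have a fitted effect of over 75% in size.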 For orientation: qHTS replaces the single test concentration by a dilution series.
For assay [2] the target is unchanged. In words: Counterscreen qHTS for antagonist of cAMP-regulated guanine nucleotide exchange factor 3 (EPAC1) (AID 1645888).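 Further: fluorescence loss as bound BODIPY-GDP is released from Rap1B; % of control where 0% means no effect.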 The method in brief:
(§1)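 Measured: fluorescence of BODIPY-GDP bound to Rap1B, which falls as exchange proceeds. Conditions include 50 uM competing GDP, 5 and 30 min reads, and a later cAMP challenge for antagonist detection.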
In general terms: Counterscreens check selectivity or assay interference.

Assay [3] shares this target. In words: Counterscreen qHTS for agonist of cAMP-regulated guanine nucleotide exchange factor 3 (EPAC1) (AID 1645889). Further: % of control where 0% means no effect; nearly all actives have a fitted effect of over 40% in size. The method in brief:
as §1

For assay [4], the target named is Rap guanine nucleotide exchange factor 4 (Homo sapiens) (UniProt Q8WZA2). Briefly: Confirmatory qHTS for agonist of cAMP-regulated guanine nucleotide exchange factor 4 (EPAC2) (AID 1645884).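 Further: nucleotide exchange releases bodipy-GDP from Rap1 and this lowers its fluorescence; on the % scale 0 is the no-effect control and ±100 the full control effect; nearly all actives have a fitted effect of over 65% in size.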
Rap guanine nucleotide exchange factor 4 (Homo sapiens), sequence (Q8WZA2 whole entry, looked up): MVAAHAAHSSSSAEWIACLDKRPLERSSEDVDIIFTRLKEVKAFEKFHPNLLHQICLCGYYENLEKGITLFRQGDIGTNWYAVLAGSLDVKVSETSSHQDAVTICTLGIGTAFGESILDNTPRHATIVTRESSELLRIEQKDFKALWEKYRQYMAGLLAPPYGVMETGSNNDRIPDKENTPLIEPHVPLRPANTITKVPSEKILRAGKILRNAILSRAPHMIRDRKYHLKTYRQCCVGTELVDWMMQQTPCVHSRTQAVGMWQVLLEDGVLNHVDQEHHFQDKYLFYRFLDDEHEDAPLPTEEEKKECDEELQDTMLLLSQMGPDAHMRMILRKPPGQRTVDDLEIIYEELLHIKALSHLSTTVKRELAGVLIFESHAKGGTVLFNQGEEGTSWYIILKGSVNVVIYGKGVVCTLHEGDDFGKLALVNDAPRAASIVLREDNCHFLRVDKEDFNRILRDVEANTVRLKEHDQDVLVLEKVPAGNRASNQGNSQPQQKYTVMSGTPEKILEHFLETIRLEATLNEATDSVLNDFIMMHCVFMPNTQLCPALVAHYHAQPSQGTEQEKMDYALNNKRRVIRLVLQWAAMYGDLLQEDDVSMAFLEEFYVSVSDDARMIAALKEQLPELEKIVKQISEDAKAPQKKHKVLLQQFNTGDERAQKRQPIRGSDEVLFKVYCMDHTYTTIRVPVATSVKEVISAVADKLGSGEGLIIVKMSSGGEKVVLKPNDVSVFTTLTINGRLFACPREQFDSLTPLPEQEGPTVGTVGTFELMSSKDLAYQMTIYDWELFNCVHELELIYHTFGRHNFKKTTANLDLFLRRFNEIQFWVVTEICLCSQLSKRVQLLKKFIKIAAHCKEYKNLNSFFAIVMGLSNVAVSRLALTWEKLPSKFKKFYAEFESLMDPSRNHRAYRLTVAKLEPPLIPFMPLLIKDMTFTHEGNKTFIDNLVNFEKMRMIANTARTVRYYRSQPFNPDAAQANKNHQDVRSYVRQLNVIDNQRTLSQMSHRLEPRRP
For assay [5] the target is unchanged. Briefly: Confirmatory qHTS for antagonist of cAMP-regulated guanine nucleotide exchange factor 4 (EPAC2) (AID 1645885). Further: on the % scale 0 is the no-effect control and ±100 the full control effect; nearly all actives have a fitted effect of over 25% in size.

We go through 36 compounds from PubChem BioAssay (NCATS).

Records with an inconclusive call do not appear. Values without a mark were called inactive. The source made the active and inactive calls. The call rests on the fitted dose curve; in most records, active means well fitted curve in the direction sought with a large enough effect; inconclusive means small, poorly fitted or top-dose-only effect, or another doubt; inactive means no such curve, though single readings can be large; an effect the other way counts as inactive or inconclusive.

Rap guanine nucleotide exchange factor 3 (Homo sapiens), sequence (O95398 whole entry, looked up): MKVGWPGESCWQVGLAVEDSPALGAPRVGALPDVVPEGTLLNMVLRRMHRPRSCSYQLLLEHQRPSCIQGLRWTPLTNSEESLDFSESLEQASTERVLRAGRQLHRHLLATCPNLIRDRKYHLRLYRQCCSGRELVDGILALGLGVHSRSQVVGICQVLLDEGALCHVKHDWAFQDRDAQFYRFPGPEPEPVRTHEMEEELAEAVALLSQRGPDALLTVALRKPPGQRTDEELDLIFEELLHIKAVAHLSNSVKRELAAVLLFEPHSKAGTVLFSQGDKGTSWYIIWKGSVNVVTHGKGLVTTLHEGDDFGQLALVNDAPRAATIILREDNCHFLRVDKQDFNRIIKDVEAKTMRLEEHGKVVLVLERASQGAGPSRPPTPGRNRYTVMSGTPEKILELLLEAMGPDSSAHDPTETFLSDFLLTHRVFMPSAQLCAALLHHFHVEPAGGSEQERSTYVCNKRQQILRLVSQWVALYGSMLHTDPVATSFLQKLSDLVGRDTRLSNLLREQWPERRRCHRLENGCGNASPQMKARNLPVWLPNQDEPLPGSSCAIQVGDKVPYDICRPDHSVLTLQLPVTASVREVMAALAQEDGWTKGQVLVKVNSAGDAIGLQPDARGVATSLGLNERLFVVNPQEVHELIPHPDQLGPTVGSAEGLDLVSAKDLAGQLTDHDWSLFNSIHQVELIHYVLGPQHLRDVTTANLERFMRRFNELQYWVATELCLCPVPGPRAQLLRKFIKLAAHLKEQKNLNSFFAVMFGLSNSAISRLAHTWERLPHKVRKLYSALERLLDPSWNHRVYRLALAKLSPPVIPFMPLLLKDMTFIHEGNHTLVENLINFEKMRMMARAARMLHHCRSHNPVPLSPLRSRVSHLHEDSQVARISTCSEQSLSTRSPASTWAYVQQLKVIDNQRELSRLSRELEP

With `COc1ccc(C(=O)Oc2ccc(/C=N/Nc3ccc(Cl)c(C(=O)O)c3)cc2OC)cc1`, the Potency result in assay [1] and in assay [2] was “inactive” each time.

`O=C1N(c2ccc(Cl)cc2)C(c2ccccc2)N2CCCN12` (stereo unspecified): the Potency entry in assay [1] and in assay [2] was “inactive” in each case.

In the case of `COC(=O)c1ccc2nc(C3CCCCC3)c(Cc3ccccc3C(F)(F)F)n2c1`, the Potency result in assay [1], in assay [2] and in assay [3] was “inactive” each time.

Consider `CCOC(=O)C1=C(c2ccccc2)c2ccccc2OC1C(=O)OCC` (stereo unspecified), for which the Potency entry in assay [1] is “inactive”. Further, the activity change, negative = inhibition in assay [2] is -22.2% [at 30.8 µM]. Also, the activation in assay [3] is 24.5% [at 30.8 µM].

Turning to `N#Cc1c(N)c(C#N)c(-c2ccc(O)cc2)c2c1CCCC2`, the Potency entry in assay [1] and in assay [2] was “inactive” each time.

Turning to `COC(=O)C1=CN(c2c(C)cc(C)cc2C)C(N)=C(C#N)C1c1ccccc1` (stereo unspecified), the Potency entry in assay [1] and in assay [2] was “inactive” each time.

For the compound `COc1ccc(NC(=O)c2cc(-c3cc(Cl)ccc3C)n[nH]2)cn1`, the Potency result in assay [1] and in assay [2] was “inactive” each time.

On to `Clc1ccc(CSc2nnc(-c3ccccn3)n2Cc2ccco2)cc1Cl`, for which the Potency entry in assay [1] and in assay [2] was “inactive” each time.

Consider `CN(CC(=O)Nc1cccc(F)c1)C(=O)/C=C/c1cc(Br)ccc1OC(F)F`, for which the Potency result in assay [1] and in assay [2] was “inactive” in each case.

For the compound `COc1ccc(CN(C(=O)c2ccco2)c2ccc(C)c(C)c2)cc1`, in assay [1], the Potency result is “inactive”. Also, the activity change, negative = inhibition in assay [2] is -23% [at 30.8 µM]. Besides, the activation in assay [3] was 12.3% [at 30.8 µM].

As to `S=C(Nc1ccc2nsnc2c1)N1CCCCC1`, the Potency result in assay [1] and in assay [2] was “inactive” in each case.

For the compound `COc1ccccc1CNC(=O)C1(C)CCN1Cc1ccc2ccccc2c1` (stereo unspecified), the Potency entry in assay [1], in assay [2] and in assay [3] was “inactive” each time.

For the compound `CC(=O)NC(c1cccc(F)c1)c1nc(/C=C/c2ccccc2)cs1` (stereo unspecified), the Potency result in assay [1] and in assay [2] was “inactive” in each case.

On to `O=C(/C=C/c1ccco1)Oc1cc(Br)cc(/C=N/NC(=O)c2ccccc2O)c1`, for which the Potency entry in assay [1] and in assay [2] was “inactive” throughout.

Take `Cc1ccc(S(=O)(=O)CC(=O)c2cc3cccc(C)c3oc2=O)cc1`: the Potency result in assay [1], in assay [2] and in assay [3] was “inactive” throughout.

Consider `COC(=O)c1ccc2nc(-c3cccc(Br)c3)c(Cc3ccccc3)n2c1`, for which the Potency result in assay [1] and in assay [2] was “inactive” each time.

As to `Cc1ccc2sc(N(CCCN(C)C)C(=O)c3nc4ccccc4s3)nc2c1C`, the Potency result in assay [1] and in assay [2] was “inactive” each time.

For `CCc1nnc(NS(=O)(=O)c2ccc(NC(=O)C(c3ccccc3)c3ccccc3)cc2)s1`, the Potency entry in assay [1] and in assay [2] was “inactive” each time.

Turning to `Cc1cccc(Oc2ccccc2NC(=O)C2=COCCO2)c1`, the Potency result in assay [1] and in assay [2] was “inactive” throughout.

On to `C/[N+]([O-])=C/c1c(OCc2ccccc2)ccc2ccccc12`, for which the Potency result in assay [1], in assay [2] and in assay [3] was “inactive” each time.

`Cc1nc([N+](=O)[O-])c(Br)n1Cc1ccc(Cl)c(Cl)c1`: the Potency entry in assay [1] and in assay [2] was “inactive” each time.

Consider `Cn1ccc2c(-c3ccc(C(C)(C)C)cc3)cc3c(c21)C1CCC3O1` (stereo unspecified), for which the Potency entry in assay [1], in assay [2] and in assay [3] was “inactive” throughout.

For the compound `CC(=O)N(CCC(Cc1ccccc1)c1ccco1)Cc1ccco1` (stereo unspecified), the Potency result in assay [1] was “inactive”. For the same compound, in assay [2], the activity change, negative = inhibition is -6.33% [at 30.8 µM]. Further, in assay [3], the activation was 32.1% [at 30.8 µM].

Consider `C/C(=N\N(Cc1ccccc1)c1ccccc1)c1cccnc1`, for which the Potency entry in assay [1] and in assay [2] was “inactive” in each case.

Consider `COC(=O)c1ccc2nc(-c3ccc(C)cc3)c(Cc3ccsc3)n2c1`, for which the Potency entry in assay [1] was “inactive”. Further, the activity change, negative = inhibition in assay [2] is 1.91% [at 30.8 µM]. The activation in assay [3] was 9.45% [at 30.8 µM].

Regarding `COc1ccc(C=C(C(C)=O)C(=O)c2ccccc2)cc1`, the Potency entry in assay [1] and in assay [2] was “inactive” each time.

As to `O=C(O)c1cccc(Cn2c(Cl)c(/C=N/NC(=O)c3cc4ccccc4cc3O)sc2=O)c1`, the Potency result in assay [1] and in assay [2] was “inactive” throughout.

Consider `COc1ccc(C2CC(=O)Oc3cc(OC)c(OC)c(OC)c32)cc1` (stereo unspecified), for which, in assay [1], the Potency entry is “inactive”. The activity change, negative = inhibition in assay [2] is -24.9% [at 30.8 µM]. Further, in assay [3], the activation was 20% [at 30.8 µM].

In the case of `CCC(=O)N1N=C(c2cccs2)CC1c1ccc(C)cc1` (stereo unspecified), the Potency entry in assay [1], in assay [2] and in assay [3] was “inactive” in each case.

On to `Cc1ccc2nc(-c3ccccc3)c(Cc3cccc(Cl)c3)n2c1`, for which the Potency result in assay [1] and in assay [2] was “inactive” in each case.

`COc1ccc(C(=O)/C=C/c2ccccc2)c(OC)c1`: the Potency result in assay [1] and in assay [2] was “inactive” each time.

Consider `Cc1ccccc1C1CC(=O)c2ccccc2C1C` (stereo unspecified), for which the Potency result in assay [1], in assay [2] and in assay [3] was “inactive” in each case.

With `Oc1ccccc1N=Cc1c(O)ccc2ccccc12`, the activation in assay [4] was 0% [at 17.1 µM, percent relative to cAMP agonist control]. Moreover, the Potency entry in assay [5] is “inactive”. Moreover, in assay [2], the activity change, negative = inhibition is -12% [at 30.8 µM].

As for `COC(=O)C1=C(C)N(Cc2ccco2)C(=O)N[C@H]1c1cccc(C(F)(F)F)c1`, the Potency entry in assay [1] and in assay [3] was “inactive” each time.

In the case of `COc1ccc(CN(Cc2ccco2)C(=O)c2ccccc2F)cc1`, the Potency entry in assay [4], in assay [5] and in assay [2] was “inactive” each time.

Consider `CCc1nc2c(OCc3ccc(C(F)(F)F)cc3)cccn2c1N(C)C(=O)C1CC1`, for which the Potency entry in assay [1] and in assay [3] was “inactive” in each case.
